Measurements as given in PubChem BioAssay (NCI).
The panel holds about 83,000 compounds, 20% with a hit somewhere; the sample as a whole holds those more often.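 The endpoint reported here, percent growth, reads 100 for growth as untreated, 0 for no net growth and -100 for all cells dead.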 Unmarked numbers belong to inactive results. Active and inactive are the calls of the source. How the source made its calls: active means growth percent below 10; inactive means the rest.

Assays:
Experiment in all cases: NCI-60 one-dose screen, 48 h (100 = growth as untreated, 0 = no growth, -100 = all killed)
[1] = system: DU-145 prostate; conditions: 10 µM unless noted
[2] = system: K-562 leukemia; conditions: 10 µM unless noted
[3] = system: MALME-3M melanoma; conditions: 10 µM unless noted
[4] = system: MDA-MB-231 breast; conditions: 10 µM unless noted
[5] = system: RXF 393 renal; conditions: 10 µM unless noted
[6] = system: SF-268 CNS; conditions: 10 µM unless noted
[7] = system: SF-295 CNS; conditions: 10 µM unless noted
[8] = system: SF-539 CNS; conditions: 10 µM unless noted
[9] = system: UACC-257 melanoma; conditions: 10 µM
[10] = system: M14 melanoma; conditions: 10 µM unless noted
[11] = system: HT29 colon; conditions: 10 µM unless noted
[12] = system: SNB-75 CNS; conditions: 10 µM unless noted
[13] = system: SNB-19 CNS; conditions: 10 µM unless noted
[14] = system: U251 CNS; conditions: 10 µM unless noted
[15] = system: PC-3 prostate; conditions: 10 µM unless noted
[16] = system: SK-MEL-5 melanoma; conditions: 10 µM unless noted
[17] = system: UACC-62 melanoma; conditions: 10 µM unless noted
[18] = system: LOX IMVI melanoma; conditions: 10 µM unless noted
[19] = system: SK-MEL-28 melanoma; conditions: 10 µM unless noted
[20] = system: HCT-15 colon; conditions: 10 µM unless noted

Compound: COc1ccc(-c2nc3cc(Cl)c(Cl)cc3n2CC(=O)N=Nc2c(O)[nH]c3ccccc23)cc1
- growth [1]: -11.4% (active)
- growth [2]: 28.7%
- growth [3]: 35.9%
- growth [4]: 54.2%
- growth [5]: -21.8% (active)
- growth [6]: 64.4%
- growth [7]: 79.4%
- growth [8]: 13.7%
- growth [9]: 95.7%
- growth [10]: 50.5%
- growth [11]: 78.9%
- growth [12]: 60%
- growth [13]: 91.3%
- growth [14]: 71%
- growth [15]: 76.1%
- growth [16]: 53.6%
- growth [17]: 68.1%
- growth [18]: 9.62% (active)
- growth [19]: 74.7%

Compound: CC(=O)C1=NN(c2ccc(Cl)cc2)C(=O)CN1C
- growth [1]: 107%
- growth [2]: 114%
- growth [3]: 107%
- growth [4]: 105%
- growth [5]: 121%
- growth [6]: 108%
- growth [7]: 95.5%
- growth [8]: 97.8%
- growth [9]: 101%
- growth [10]: 101%
- growth [11]: 102%
- growth [12]: 106%
- growth [13]: 103%
- growth [14]: 97.6%
- growth [15]: 98.1%
- growth [16]: 102%
- growth [17]: 97.7%
- growth [18]: 98.3%
- growth [19]: 102%

Compound: CCCC(=O)NC(c1cccnc1)c1ccc2c(C)ccnc2c1O (stereo not drawn)
- growth [1]: 30.1%
- growth [2]: 21.4%
- growth [3]: 21.2%
- growth [4]: 32.9%
- growth [5]: 20.4%
- growth [6]: 21.9%
- growth [7]: 17.8%
- growth [8]: 14.6%
- growth [9]: 5.9% (active)
- growth [10]: 9.45% (active)
- growth [20]: 26.9%
- growth [11]: 20.3%
- growth [13]: 37.8%
- growth [14]: 26.7%
- growth [15]: 36.4%
- growth [17]: -7.84% (active)
- growth [18]: 9.72% (active)
- growth [19]: 30.4%

Compound: COc1cc(/C=N/n2cnc3oc(-c4ccccc4)cc3c2=N)cc(CN2CCN(C)CC2)c1O
- growth [1]: 110%
- growth [2]: 26.3%
- growth [3]: 113%
- growth [4]: 79.3%
- growth [5]: 27.7%
- growth [6]: 93.6%
- growth [7]: 109%
- growth [8]: 94%
- growth [9]: 106%
- growth [10]: 103%
- growth [11]: 48.3%
- growth [13]: 110%
- growth [14]: 108%
- growth [15]: 77.7%
- growth [16]: 87.9%
- growth [17]: 102%
- growth [18]: 79%
- growth [19]: 94.1%

Compound: COc1cc(NC2=C(Cl)C(=O)c3nc(C)ccc3C2=O)cc(OC)c1
- growth [1]: -93% (active)
- growth [2]: 4.73% (active)
- growth [3]: -89.4% (active)
- growth [4]: -28.6% (active)
- growth [5]: -97.2% (active)
- growth [6]: 37%
- growth [7]: 51.6%
- growth [8]: -30.9% (active)
- growth [9]: -92% (active)
- growth [10]: -96% (active)
- growth [11]: 24.9%
- growth [12]: -4.09% (active)
- growth [13]: 30.4%
- growth [14]: 36.8%
- growth [15]: 28%
- growth [16]: -74.9% (active)
- growth [17]: -43.6% (active)
- growth [18]: -82.6% (active)
- growth [19]: -73.1% (active)

Compound: Cc1ccc(/C=C/CC(=O)Nc2ccc(C(=O)Nc3ccc(F)cc3N)nc2)cn1
- growth [1]: 34.9%
- growth [2]: 20.4%
- growth [3]: 23.9%
- growth [4]: 54.7%
- growth [5]: 37.2%
- growth [6]: 45.2%
- growth [7]: 49.1%
- growth [8]: 40.8%
- growth [9]: 32.9%
- growth [10]: 35.5%
- growth [11]: 15.9%
- growth [12]: 36.7%
- growth [13]: 60%
- growth [14]: 44.9%
- growth [15]: 42.9%
- growth [16]: 20.9%
- growth [17]: 21.8%
- growth [18]: 24.3%
- growth [19]: 25.3%

Compound: COc1cc2cc(Oc3ccc(NC(=O)Nc4cccc(C(F)(F)F)c4)cc3)c(C)nc2cc1OCCN(C)C
- growth [1]: 92.5%
- growth [2]: 10% (active)
- growth [3]: 84.7%
- growth [4]: 98.1%
- growth [5]: 75.9%
- growth [6]: 107%
- growth [7]: 81.1%
- growth [8]: 92%
- growth [9]: 100%
- growth [10]: 107%
- growth [20]: 25%
- growth [11]: 60.1%
- growth [13]: 99%
- growth [14]: 84.8%
- growth [15]: 85.9%
- growth [17]: 100%
- growth [18]: -74.9% (active)
- growth [19]: 91.6%

Compound: O=C(CCCCCCN1CC(=O)N2[C@@H](c3cccc(Br)c3)c3[nH]c4ccccc4c3C[C@H]2C1=O)NO
- growth [1]: 24.2%
- growth [2]: 15.5%
- growth [3]: 29.3%
- growth [4]: 11.7%
- growth [5]: -16.7% (active)
- growth [6]: 24.9%
- growth [7]: 15.6%
- growth [8]: 32.2%
- growth [9]: 44.9%
- growth [10]: 27.4%
- growth [11]: 14.8%
- growth [13]: 38%
- growth [14]: 25%
- growth [15]: 32.8%
- growth [16]: 15.2%
- growth [17]: 1.57% (active)
- growth [18]: -59.8% (active)
- growth [19]: 26.6%
